Source: PubChem (National Center for Advancing Translational Sciences (NCATS))
Shown are actives, neighbours in structure and some others; about 10% of the full set was active somewhere.
MCF10A rereplic – A quantitative high throughput screen for small molecules that induce DNA re-replication in MCF 10a normal breast cells; MCF 10A DNA re-replication, Hoechst nuclear intensity, 48 h; actives 2.9% (n = 350,000); Potency, µM (top dose mostly 46.1 µM), for inactives: at the top dose activity, positive = re-replication, usual class: activators; also: % of control where 0% means no effect; nearly all actives have a fitted effect of over 50% in size
RORg inh – qHTS for inhibitors of ROR gamma transcriptional activity. Drosophila S2 Gal4-RORgamma UAS-luciferase reporter, 20 h. Potency, µM (series often up to 53.6 µM), without a hit: top-dose activity change, negative = inhibition, most hits filed as inhibitors. actives 5.4% (n = 310,000). AID 2551, 2010; also: % is scaled to controls: 0 for no effect and ±100 for the full control effect; nearly all actives have a fitted effect of over 60% in size
Target sequence (P51450 whole entry, looked up, the tested form may be a part): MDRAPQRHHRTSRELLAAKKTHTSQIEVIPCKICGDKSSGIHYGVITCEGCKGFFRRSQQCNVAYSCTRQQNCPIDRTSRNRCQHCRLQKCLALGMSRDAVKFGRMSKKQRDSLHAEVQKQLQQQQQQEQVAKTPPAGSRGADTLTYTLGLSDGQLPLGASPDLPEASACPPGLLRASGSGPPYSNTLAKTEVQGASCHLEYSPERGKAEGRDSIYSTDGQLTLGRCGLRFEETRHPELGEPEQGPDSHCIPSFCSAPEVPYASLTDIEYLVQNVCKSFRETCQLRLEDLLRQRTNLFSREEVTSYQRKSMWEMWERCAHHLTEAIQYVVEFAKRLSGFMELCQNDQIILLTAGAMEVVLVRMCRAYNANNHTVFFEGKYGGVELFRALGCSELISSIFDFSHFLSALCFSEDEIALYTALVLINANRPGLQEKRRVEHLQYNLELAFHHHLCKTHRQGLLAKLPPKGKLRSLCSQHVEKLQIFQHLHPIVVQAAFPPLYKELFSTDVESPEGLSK
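Stable Schneider cell line, Gal4 DNA-binding domain fused to ROR gamma, UAS-luciferase. Cmpd 1 hr RT → CuSO4 700 uM final → 20 hr RT → luciferase reagent 10 min → luminescence.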
Gal4-VP16 FLuc – VP16 counterscreen qHTS for inhibitors of ROR gamma transcriptional activity. Drosophila S2 Gal4-VP16 UAS-luciferase, luminescence, 20 h. Potency, µM (doses to about 53.6 µM), inactives show at the highest dose activity, negative = inhibition, most hits filed as inhibitors. actives 3.5% (n = 310,000). AID 2546, 2010;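 also: Gal4-VP16 expression switched on by copper sulfate through the metallothionein promoter; % is scaled to controls: 0 for no effect and ±100 for the full control effect; nearly all actives have a fitted effect of over 50% in size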
SW480 rerep – A quantitative high throughput screen for small molecules that induce DNA re-replication in SW480 colon adenocarcinoma cells. SW480 DNA re-replication, Hoechst DNA content imaging, 48 h. actives 1.8% (n = 340,000). Potency, µM (titrated, usually from 46.1 µM), for the others: at the top dose re-replication activation, actives largely listed as activators; also: % of control where 0% means no effect; nearly all actives have a fitted effect of over 55% in size
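Image-based DNA-content assay: after two days of treatment, nuclei were labelled with the DNA dye Hoechst and imaged, and hits were compounds raising the count of nuclei showing high fluorescence intensity.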
ELG1 DNA repair – qHTS screen for small molecules that inhibit ELG1-dependent DNA repair in human embryonic kidney (HEK293T) cells expressing luciferase-tagged ELG1; actives 2.3% (n = 330,000); HEK293T ELG1-luciferase reporter, luminescence, 16 h; DNA damage induced by 5-fluorouridine; Potency, µM (highest dose often 46.1 µM), for the others: top-dose activity change, negative = inhibition, hits mostly inhibitors; AID 504467, 2011; also: % is scaled to controls: 0 for no effect and ±100 for the full control effect; nearly all actives have a fitted effect of over 55% in size
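Cells (2,000 per well) received 5-fluorouridine plus test compound or DMSO and were incubated 16 hr at 37 °C, 5% CO2. Luciferase activity was read by luminescence 30 min after ONE-Glo addition; signal suppression marked inhibition of damage-induced ELG1 function.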
* hit, by the source's call; ? = inconclusive; nt = not tested or not shown; [ ] = remark or other dose. Calls follow the shape of the dose curve; as a rule, active = well fitted curve in the direction sought with a large enough effect; inconclusive = small, poorly fitted or top-dose-only effect, or another doubt; inactive = no such curve, though single readings can be large; an effect the other way counts as inactive or inconclusive. Potency is read from the fitted curve at half-maximal effect.

SMILES | MCF10A rereplic | RORg inh | Gal4-VP16 FLuc | SW480 rerep | ELG1 DNA repair
O=C(CN1CCN(Cc2ccccc2)CC1)N1CCCc2c1c(=O)oc1ccc(O)cc21 | 20.6µM* | 5.1% | -11.5% | 25.5% | -18.6%
Cn1ncc([N+](=O)[O-])c1C(=O)Nc1nc2ccccc2n1CCN1CCCCC1 | ? | 3.55µM* | ? | -0.4% | -20.4%
CC(C)(C)c1ccc(C(=O)N2CCC(C(=O)c3ccccc3)CC2)cc1 | 17.9% | ? | -26.7% | 2.3% | -29.5%
COc1ccc(O)c(/C=N/NC(=S)NCCc2ccccc2)c1 | ? | 3.16µM* | 7.08µM* | 26.1% | ?
CC(=O)NC(=S)c1c(N)n(Cc2ccccc2)c(=O)n(C)c1=O | nt | 2.82µM* | 2.82µM* | nt | -4.8%
CCOc1ccc(N2CC(NS(=O)(=O)c3cccs3)CC2=O)cc1 (stereo unspecified) | -0.3% | nt | nt | 3.3% | 5.7%
Cc1ccc(NC(=O)CN2CCN(C)CC2)cc1S(=O)(=O)N1CCOCC1 | -1.4% | nt | nt | -7.1% | 7.7%
CCCc1nc(SCC(=O)N2CCc3ccccc32)c2c(C)c(C)sc2n1 | nt | 9.5% | 0.9% | nt | 5.7%
COc1cc(NC(=O)[C@@H](NC(=O)N2CCn3c2nc2ccccc23)C(C)C)cc(OC)c1 | 18.0% | 15.0% | -7.4% | -32.7% | -21.3%
C/C(=N\Nc1ccccn1)c1ccc(C(C)C)cc1 | -0.9% | 3.98µM* | 11.2µM* | 0.6% | ?
Cc1ccc(S(=O)(=O)CCC(=O)Nc2sccc2C#N)cc1 | 8.0% | nt | nt | 9.5% | -4.3%
O=C(CCOc1ccccc1)Nc1ccnn1C1CCN(Cc2ccc(O)cc2)CC1 | -0.4% | 25.3% | -2.5% | -5.6% | -3.3%
CCCCC(C(=O)NC1CCCC1)N(Cc1ccco1)C(=O)Cn1nnc(-c2ccc(F)cc2)n1 (stereo unspecified) | ? | -6.8% | -6.7% | 2.1% | 16.4µM*
O=C(N/N=C/C=C\c1ccc([N+](=O)[O-])cc1)c1cccnc1 | 0.5% | 5.62µM* | ? | -2.7% | -3.6%
COc1ccc(C(=O)NC2CCCc3c2cnn3-c2ccccc2F)cc1OC (stereo unspecified) | 11.0% | ? | 2.51µM* | ? | ?
CCOC(=O)Cc1nnc(NC(=O)CCc2ccccc2)s1 | 1.3% | 0.2% | -5.1% | 6.3% | 15.5%
CC(=O)NCCOc1nc(N2CCCCC2)nc(N2CCCCC2)n1 | -3.8% | -14.3% | -1.5% | -4.0% | 8.3%
O=C(O)c1cc(O)ccc1NC(=O)C1CCCO1 (stereo unspecified) | 1.9% | -7.3% | -10.2% | 0.0% | -2.8%
O=C(c1cc(-c2ccc(Cl)c(Cl)c2)on1)N1CCOCC1 | 2.1% | 9.3% | -0.3% | 3.6% | ?
COc1ccccc1/C=C1\SC(=S)N(CCC(=O)NNC(=O)c2ccccc2OC)C1=O | 2.9% | -34.5% | -16.0% | -0.3% | 1.0%
CC1CCN(C(=O)c2ccc(NC(=O)c3ccccc3)cc2)CC1 | 2.8% | -10.0% | 5.1% | 2.5% | 6.2%
Cc1cc(C(=O)N2CCN(S(=O)(=O)c3ccccc3)CC2)c(C)o1 | 8.2% | 0.5% | 0.5% | ? | 13.7%
S=C(Nc1cccc(Cl)c1)N1CCN(Cc2ccccc2)CC1 | 2.1% | 10µM* | ? | 11.9% | 6.8%
CCn1cc(C(=O)N[C@@H](C)C(=O)NCCCN2CCOCC2)c(=O)c2cc3c(cc21)OCO3 | 0.4% | 17.6% | -15.4% | -8.4% | 28.0%
Cc1ccc2nc(CSc3nc(C)cc(C)c3C#N)[nH]c2c1 | 1.84µM* | ? | -6.5% | 4.61µM* | ?
SMILES | MCF10A rereplic | RORg inh | Gal4-VP16 FLuc | SW480 rerep | ELG1 DNA repair
C(=N\Nc1nc2ccccc2s1)/c1ccc2c(c1)OCO2 | 20.1% | 7.94µM* | 7.08µM* | -4.4% | ?
C[C@@H]1CN([C@@H](C)CO)C(=O)Cc2cc(NC(=O)Nc3ccc(C(F)(F)F)cc3)ccc2O[C@@H]1CN(C)S(=O)(=O)c1ccc(Cl)cc1 | ? | nt | nt | 5.8% | 20.6µM*
Cc1ccc(NC(=O)CN(C)S(=O)(=O)c2cccs2)cc1C | -11.9% | ? | 7.94µM* | -1.0% | 19.1%
CCCNC(=O)c1ccccc1NC(=O)c1ccccc1N(C)S(=O)(=O)c1ccc(C)cc1 | ? | -5.4% | -3.3% | ? | 23.1µM*
COc1ccc(-c2cc(C(F)(F)F)n3ncc(C(=O)N4CCCCC4c4cccnc4)c3n2)cc1 (stereo unspecified) | ? | ? | -1.6% | ? | ?
CCOC(CNC(=O)C(=O)Nc1cc2c3c(c1)CCN3C(=O)CC2)OCC | 20.6% | -14.2% | -15.8% | -35.7% | ?
CC(C)C(=O)Nc1cccc(-c2nc3ccccc3c(=O)o2)c1 | -21.5% | ? | -16.0% | 1.0% | -1.9%
O=C(NC(NC(=S)Nc1ccccc1)C(Cl)(Cl)Cl)c1cccc(Cl)c1 (stereo unspecified) | ? | 11.2µM* | ? | ? | ?
Cc1ccc(S(=O)(=O)N(c2cccc(C(F)(F)F)c2)C2C=CS(=O)(=O)C2)cc1 (stereo unspecified) | 23.1µM* | -10.6% | -1.4% | ? | 0.9%
Cc1ccc(-c2nc(NC(=O)CSc3nnc4scc(-c5ccccc5)n34)ns2)cc1 | -1.1% | ? | ? | -1.3% | 11.6µM*
CC(C)n1c(NCCc2ccccc2)nc2c1c(=O)n(C)c(=O)n2C | 16.2% | ? | -2.3% | 13.1% | 18.4µM*
COc1cc(OC)c2cc(C(=O)N[C@@H](Cc3ccccc3)C(=O)O)n(C)c2c1 | -1.9% | -14.5% | 1.5% | 0.6% | 20.1%
COc1ccc(CCNC(=S)N2CCC(C(=O)c3ccc(F)cc3)CC2)cc1OC | -0.8% | 20.7% | -12.6% | -15.0% | 9.2µM*
CCOCCCNC(=O)c1cc2c(=O)n3cccc(C)c3nc2n1C | ? | 4.7% | 8.4% | 0.651µM* | -4.6%
O=C1C(Cc2ccccc2)NC(=S)N1Cc1ccccc1 (stereo unspecified) | 6.8% | 12.6µM* | -20.9% | -6.9% | 5.1%
Cc1cccc(NC(=O)c2ccc3ccccc3n2)c1C | -38.9% | 1.78µM* | ? | 9.2% | ?
COc1cc(/C=N/NC(=S)NCc2ccco2)cc(OC)c1OC | -1.9% | 42.6% | ? | -1.9% | -24.0%
Cc1cccc(-c2nnc(SCc3ccccc3)o2)c1 | 1.3% | 14.1µM* | -28.5% | -0.4% | ?
Cc1cc(C)n2nc3nc4c(cc3c2n1)CCCC4 | -183.0%[0.0737 µM] | 8.2% | 17.1% | 0.0% | 27.8%
O=CN/C=C/c1cccc(O)c1 | 0.2% | nt | nt | -1.7% | nt
Fc1ccc(CNC(=S)NC2CCCCC2)cc1 | -2.1% | 5.01µM* | 11.2µM* | ? | ?
